From the supplement of paper PMC11732987, “Enantioselective OTUD7B fragment discovery through chemoproteomics screening and high-throughput optimisation” (Communications Chemistry, 2025)

Legend:
Experiment in all cases: log2 ratio of Biotin-Ahx-Ub-VS probe labelling (fragment/DMSO); higher = less target engagement (more negative = stronger competition), active = hit call of the paper (q ≤ 0.05, log2 ratio ≤ -1)
Details in all cases: compound concentration: 200 uM; treatment time: 3 h
USP34 = USP34 (UniProt Q70CQ2)
Procedure, shortened: (§1)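 HEK293T lysate in Tris/CHAPS/IGEPAL buffer with protease inhibitors (495 µg per sample) was given fragment at 200 µM or vehicle for 3 h, in triplicate. It then received Biotin-Ahx-Ub-VS at 0.5 µM final for 1 h. Labelled DUBs were NeutrAvidin-enriched, digested with LysC and trypsin, and run by diaPASEF LC-MS/MS. Values are average log2 fragment/vehicle ratios by unpaired t-test on global-median-normalised Spectronaut quantities of proteins with ≥2 unique peptides.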

USP36 = target: T1, USP36 (UniProt Q9P275)
T1 sequence (whole entry): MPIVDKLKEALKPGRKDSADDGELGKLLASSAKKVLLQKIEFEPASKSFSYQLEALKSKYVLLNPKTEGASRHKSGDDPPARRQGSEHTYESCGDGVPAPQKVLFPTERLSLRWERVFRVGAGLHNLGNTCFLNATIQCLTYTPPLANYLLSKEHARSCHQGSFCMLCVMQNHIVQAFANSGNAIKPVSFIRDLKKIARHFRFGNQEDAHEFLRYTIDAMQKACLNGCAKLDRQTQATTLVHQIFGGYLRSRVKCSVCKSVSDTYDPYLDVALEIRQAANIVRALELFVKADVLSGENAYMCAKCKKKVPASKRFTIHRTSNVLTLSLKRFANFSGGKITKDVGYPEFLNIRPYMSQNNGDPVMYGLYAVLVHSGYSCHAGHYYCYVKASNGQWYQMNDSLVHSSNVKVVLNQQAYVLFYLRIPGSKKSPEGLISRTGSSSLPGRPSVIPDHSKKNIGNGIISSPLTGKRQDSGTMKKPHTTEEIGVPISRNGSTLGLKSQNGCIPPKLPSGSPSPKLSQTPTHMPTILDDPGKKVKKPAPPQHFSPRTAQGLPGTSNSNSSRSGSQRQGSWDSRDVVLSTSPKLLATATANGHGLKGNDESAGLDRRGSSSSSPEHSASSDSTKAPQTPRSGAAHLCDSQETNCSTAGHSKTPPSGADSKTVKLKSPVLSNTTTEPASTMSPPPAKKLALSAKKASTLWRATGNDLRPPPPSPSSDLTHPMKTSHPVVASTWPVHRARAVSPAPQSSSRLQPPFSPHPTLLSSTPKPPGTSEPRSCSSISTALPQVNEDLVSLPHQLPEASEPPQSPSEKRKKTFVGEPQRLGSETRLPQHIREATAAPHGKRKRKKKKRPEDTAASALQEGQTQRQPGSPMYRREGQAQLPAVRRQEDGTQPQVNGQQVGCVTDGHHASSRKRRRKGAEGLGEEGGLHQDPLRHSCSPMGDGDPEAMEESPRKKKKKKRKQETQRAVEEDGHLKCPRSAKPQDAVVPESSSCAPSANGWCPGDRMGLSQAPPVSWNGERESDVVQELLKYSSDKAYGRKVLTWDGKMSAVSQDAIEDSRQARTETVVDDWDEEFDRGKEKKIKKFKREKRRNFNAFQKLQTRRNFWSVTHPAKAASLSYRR
Procedure, shortened: as §1

USP38 = target: T2, USP38 (UniProt Q8NB14)
T2 sequence (whole entry): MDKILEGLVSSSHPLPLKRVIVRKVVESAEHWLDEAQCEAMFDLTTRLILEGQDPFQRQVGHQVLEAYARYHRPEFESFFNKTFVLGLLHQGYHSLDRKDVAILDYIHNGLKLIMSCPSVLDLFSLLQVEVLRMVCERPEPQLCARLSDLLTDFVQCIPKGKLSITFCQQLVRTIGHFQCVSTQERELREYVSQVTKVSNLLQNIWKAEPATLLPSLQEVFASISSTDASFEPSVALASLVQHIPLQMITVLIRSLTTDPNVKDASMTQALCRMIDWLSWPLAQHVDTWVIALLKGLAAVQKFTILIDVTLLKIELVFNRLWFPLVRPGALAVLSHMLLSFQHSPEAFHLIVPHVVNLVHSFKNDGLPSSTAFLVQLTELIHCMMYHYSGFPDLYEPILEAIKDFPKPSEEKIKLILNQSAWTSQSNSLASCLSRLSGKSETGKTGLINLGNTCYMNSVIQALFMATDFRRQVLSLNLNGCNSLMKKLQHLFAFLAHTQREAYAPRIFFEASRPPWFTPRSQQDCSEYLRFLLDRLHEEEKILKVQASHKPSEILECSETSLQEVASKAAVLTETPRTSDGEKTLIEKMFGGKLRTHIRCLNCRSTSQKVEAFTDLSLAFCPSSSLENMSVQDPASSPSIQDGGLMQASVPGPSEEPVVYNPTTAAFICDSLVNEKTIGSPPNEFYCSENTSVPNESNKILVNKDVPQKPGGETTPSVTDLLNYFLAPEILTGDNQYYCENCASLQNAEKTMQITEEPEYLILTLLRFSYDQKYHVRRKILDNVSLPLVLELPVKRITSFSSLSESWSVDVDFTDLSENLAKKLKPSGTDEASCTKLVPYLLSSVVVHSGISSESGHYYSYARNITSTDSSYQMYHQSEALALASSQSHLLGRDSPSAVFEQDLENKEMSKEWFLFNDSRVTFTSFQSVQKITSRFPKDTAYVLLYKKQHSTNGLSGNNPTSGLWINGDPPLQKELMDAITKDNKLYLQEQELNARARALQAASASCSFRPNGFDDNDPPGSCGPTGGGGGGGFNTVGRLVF
Procedure, shortened: as §1

USP39 = target: T3, USP39 (UniProt Q53GS9)
T3 sequence (whole entry): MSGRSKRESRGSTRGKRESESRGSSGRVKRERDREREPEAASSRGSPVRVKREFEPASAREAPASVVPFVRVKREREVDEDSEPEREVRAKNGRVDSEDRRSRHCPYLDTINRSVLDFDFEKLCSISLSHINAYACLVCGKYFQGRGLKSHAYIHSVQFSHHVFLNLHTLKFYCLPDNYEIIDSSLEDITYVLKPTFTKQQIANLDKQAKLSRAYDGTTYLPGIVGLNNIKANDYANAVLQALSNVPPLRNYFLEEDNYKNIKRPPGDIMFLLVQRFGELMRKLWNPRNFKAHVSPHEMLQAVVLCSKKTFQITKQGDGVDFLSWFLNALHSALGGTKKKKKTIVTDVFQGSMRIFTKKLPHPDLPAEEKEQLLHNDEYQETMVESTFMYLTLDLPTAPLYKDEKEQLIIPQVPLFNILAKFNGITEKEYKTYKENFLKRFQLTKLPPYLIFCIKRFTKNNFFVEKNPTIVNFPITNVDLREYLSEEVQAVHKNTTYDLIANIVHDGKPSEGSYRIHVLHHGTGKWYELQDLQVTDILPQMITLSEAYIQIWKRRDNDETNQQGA
Procedure, shortened: as §1

USP4 = target: T4, USP4 (UniProt Q13107)
T4 sequence (whole entry): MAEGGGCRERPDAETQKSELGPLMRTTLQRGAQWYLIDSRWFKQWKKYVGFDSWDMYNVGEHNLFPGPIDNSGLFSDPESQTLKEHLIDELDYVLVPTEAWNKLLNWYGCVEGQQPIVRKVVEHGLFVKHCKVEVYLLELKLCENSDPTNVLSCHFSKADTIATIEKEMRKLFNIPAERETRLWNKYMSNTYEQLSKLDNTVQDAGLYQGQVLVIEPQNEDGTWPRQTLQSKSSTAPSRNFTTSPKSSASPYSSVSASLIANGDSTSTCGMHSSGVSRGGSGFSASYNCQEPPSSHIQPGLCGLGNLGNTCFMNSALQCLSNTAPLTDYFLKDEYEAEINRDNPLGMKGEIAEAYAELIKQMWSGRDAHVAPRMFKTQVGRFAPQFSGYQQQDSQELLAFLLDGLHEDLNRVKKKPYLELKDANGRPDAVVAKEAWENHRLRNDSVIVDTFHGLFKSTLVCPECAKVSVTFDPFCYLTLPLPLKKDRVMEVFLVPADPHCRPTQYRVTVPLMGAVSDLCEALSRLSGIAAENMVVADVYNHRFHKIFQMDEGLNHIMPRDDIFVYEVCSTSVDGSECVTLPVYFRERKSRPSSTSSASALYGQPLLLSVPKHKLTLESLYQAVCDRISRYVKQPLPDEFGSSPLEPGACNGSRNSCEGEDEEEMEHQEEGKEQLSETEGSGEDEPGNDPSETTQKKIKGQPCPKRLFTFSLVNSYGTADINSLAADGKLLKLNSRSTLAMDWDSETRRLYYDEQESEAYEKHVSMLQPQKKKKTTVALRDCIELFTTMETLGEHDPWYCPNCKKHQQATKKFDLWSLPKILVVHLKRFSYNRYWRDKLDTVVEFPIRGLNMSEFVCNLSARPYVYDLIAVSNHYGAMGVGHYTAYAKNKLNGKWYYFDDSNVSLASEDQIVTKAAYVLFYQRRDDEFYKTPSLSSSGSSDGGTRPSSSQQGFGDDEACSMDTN
Procedure, shortened: as §1

Measured: log2 ratio of Biotin-Ahx-Ub-VS probe labelling

Chain of USP34 (Q70CQ2 whole entry, the tested form may be a part): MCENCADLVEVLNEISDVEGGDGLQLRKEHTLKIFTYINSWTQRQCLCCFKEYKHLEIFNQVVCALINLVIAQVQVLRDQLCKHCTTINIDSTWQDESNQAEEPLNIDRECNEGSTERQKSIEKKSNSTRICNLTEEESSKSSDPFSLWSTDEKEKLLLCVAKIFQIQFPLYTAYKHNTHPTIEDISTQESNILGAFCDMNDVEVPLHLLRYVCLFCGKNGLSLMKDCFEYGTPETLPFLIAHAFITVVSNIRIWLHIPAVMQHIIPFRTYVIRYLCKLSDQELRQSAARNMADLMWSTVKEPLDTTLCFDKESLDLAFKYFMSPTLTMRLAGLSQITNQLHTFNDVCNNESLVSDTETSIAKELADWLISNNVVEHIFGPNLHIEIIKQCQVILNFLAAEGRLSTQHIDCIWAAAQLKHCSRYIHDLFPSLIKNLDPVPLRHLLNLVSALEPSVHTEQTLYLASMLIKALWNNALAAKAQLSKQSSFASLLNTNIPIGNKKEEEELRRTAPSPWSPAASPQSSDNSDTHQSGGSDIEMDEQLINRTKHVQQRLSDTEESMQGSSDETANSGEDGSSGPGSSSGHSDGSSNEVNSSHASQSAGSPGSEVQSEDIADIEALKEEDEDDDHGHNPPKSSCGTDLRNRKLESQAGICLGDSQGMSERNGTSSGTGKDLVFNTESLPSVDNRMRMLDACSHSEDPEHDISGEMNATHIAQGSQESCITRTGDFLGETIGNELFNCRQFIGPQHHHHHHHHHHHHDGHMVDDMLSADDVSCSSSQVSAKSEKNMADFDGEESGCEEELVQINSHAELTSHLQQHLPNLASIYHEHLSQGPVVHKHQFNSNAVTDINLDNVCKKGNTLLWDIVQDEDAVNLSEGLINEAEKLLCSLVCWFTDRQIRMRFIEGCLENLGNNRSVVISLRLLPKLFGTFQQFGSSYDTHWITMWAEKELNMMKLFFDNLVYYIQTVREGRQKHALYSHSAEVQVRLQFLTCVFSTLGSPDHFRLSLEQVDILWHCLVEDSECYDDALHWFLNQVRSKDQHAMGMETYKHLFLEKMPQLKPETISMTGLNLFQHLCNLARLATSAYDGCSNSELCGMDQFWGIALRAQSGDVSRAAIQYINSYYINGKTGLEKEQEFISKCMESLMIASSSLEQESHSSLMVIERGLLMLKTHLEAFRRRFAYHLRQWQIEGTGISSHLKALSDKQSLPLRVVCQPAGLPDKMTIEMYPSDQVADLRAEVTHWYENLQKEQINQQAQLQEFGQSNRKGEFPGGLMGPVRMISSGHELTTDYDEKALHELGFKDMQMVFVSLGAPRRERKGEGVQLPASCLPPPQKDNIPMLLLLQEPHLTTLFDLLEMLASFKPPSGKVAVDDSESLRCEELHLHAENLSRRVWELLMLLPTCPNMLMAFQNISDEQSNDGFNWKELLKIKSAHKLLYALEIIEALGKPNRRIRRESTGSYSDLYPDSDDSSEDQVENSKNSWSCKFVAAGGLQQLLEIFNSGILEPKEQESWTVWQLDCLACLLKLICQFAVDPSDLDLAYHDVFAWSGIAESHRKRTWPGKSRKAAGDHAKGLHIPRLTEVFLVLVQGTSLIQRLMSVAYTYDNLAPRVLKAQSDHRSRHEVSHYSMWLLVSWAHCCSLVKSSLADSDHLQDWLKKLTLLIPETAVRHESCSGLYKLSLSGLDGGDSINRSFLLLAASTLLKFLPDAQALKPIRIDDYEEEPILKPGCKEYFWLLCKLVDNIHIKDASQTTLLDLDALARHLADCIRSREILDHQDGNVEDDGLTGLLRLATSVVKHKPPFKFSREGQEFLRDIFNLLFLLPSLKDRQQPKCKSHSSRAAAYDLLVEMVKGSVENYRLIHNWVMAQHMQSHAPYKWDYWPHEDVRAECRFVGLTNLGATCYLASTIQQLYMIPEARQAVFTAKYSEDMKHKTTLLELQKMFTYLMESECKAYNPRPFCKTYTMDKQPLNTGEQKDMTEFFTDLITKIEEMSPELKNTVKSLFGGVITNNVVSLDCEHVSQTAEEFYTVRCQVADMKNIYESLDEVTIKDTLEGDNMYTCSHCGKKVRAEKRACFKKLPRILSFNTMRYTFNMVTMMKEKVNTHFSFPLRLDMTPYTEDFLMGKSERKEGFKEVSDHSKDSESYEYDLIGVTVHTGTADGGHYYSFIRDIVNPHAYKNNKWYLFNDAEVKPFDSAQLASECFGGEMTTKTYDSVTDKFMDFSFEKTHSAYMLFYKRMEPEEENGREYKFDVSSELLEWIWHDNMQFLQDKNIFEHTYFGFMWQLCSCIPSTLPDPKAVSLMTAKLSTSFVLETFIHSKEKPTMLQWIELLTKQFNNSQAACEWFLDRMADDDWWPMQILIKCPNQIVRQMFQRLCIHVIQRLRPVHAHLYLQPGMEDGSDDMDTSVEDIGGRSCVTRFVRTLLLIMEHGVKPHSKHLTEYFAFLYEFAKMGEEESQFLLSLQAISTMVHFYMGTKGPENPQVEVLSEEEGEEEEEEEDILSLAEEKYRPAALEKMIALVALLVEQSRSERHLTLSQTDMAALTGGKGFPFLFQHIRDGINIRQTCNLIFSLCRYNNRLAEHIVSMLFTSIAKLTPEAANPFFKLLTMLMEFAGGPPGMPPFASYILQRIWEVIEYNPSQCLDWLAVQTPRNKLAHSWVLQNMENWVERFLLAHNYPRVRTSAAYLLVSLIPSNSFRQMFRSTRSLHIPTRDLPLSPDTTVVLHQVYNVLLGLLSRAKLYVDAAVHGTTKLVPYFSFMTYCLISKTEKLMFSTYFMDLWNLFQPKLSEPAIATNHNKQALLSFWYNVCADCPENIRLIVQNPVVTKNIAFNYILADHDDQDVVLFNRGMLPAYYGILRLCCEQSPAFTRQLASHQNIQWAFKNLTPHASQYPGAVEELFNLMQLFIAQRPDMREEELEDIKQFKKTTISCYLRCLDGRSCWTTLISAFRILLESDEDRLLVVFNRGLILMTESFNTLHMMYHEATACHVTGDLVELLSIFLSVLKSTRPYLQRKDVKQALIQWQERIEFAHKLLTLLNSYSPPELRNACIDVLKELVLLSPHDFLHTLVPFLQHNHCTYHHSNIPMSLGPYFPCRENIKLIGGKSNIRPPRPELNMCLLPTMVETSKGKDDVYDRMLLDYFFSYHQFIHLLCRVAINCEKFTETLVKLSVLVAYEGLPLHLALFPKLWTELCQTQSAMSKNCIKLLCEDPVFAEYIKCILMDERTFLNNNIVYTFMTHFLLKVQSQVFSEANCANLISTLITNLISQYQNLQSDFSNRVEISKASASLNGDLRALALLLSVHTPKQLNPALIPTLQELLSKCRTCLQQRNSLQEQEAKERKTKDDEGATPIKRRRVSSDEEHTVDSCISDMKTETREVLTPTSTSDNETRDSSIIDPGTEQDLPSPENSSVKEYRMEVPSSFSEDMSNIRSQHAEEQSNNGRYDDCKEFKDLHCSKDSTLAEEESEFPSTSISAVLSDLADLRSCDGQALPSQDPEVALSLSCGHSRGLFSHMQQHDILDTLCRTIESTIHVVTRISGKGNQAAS

Cc1nnc(C(NC(=O)CCl)c2ccccc2)n1C (stereo not given)
inactive: USP34 0.334 | USP36 0.114 | USP38 0.538 | USP39 0.132 | USP4 0.55
